From PubChem BioAssay
For some of these results: Measured potencies and affinities stand elsewhere. Activity calls are given as the source filed them.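 The calls were made as follows, unless noted: active = calcium signal rise above buffer-control mean plus 5 SD in both duplicates, and also a hit in the primary screen; inactive = the rest.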

Assays:
[1] = tested on: TRPC4 beta (transient receptor potential cation channel C4), mouse; assay: TRPC4 cation channel opening, retest – cell-based, Fluo4 calcium, HEK293 TRPC4beta/mu-opioid, duplicates, 10 µM, confirmation (AID 2426;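 active = fluorescence ratio normalized to control raised more than 50% in primary screen plus both repeat runs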;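 as to activation: percent rise of integrated ratio over buffer wells lacking compound which define 0%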); settings: Fluo4 calcium fluorescence, at 10 µM; active compounds read high
[2] = tested on: transient receptor potential cation channel C4 beta (TRPC4), mouse; assay: TRPC4 cation channel opening, second retest – cell-based, second round, Fluo4, HEK293 TRPC4beta/mu-opioid, 1 µM, confirmation (AID 2461;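 active = primary screen active and over 50% activation in each of two duplicate runs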;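 as to activation: 0% = wells without test compound as baseline of integrated fluorescence ratio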); settings: Fluo4 calcium fluorescence, at 1 µM; active compounds read high
[3] = tested on: TRPC4 (transient receptor potential cation channel C4 beta), mouse; assay: potentiation of DAMGO EC20 TRPC4 response – cell-based, second round, Fluo-4, HEK293 TRPC4beta/mu-opioid, 1 µM, confirmation (AID 2554;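 active = primary screen hit whose fluorescence ratio, in both repeats, exceeds the weak agonist control mean by 3 SD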); settings: DAMGO EC20, Fluo-4 calcium flux, at 1 µM; active compounds read high
[4] = tested on: TRPC4 beta (transient receptor potential cation channel C4), mouse; assay: potentiation of DAMGO EC20 TRPC4 response – cell-based, Fluo-4, HEK293 TRPC4beta/mu-opioid, confirmation (AID 2555;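 active = primary screen hit whose calcium fluorescence ratio, in both repeats, exceeds the weak agonist control mean by 3 SD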); settings: DAMGO EC20, Fluo-4 calcium flux, at 10 µM; active compounds read high
[5] = target: Short transient receptor potential channel 4 (Mus musculus) (UniProt Q9QUQ5); assay: blockers of DAMGO-evoked TRPC4 calcium flux – cell-based, Fluo4, HEK293 TRPC4beta/mu-opioid, confirmation (AID 2636;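 active = calcium signal cut by more than 3 SD below the full-agonist control yet still positive, in both repeats and the earlier primary screen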); settings: at 10 µM; active compounds read high
Sequence of Short transient receptor potential channel 4 (Mus musculus) (Q9QUQ5 whole entry, looked up): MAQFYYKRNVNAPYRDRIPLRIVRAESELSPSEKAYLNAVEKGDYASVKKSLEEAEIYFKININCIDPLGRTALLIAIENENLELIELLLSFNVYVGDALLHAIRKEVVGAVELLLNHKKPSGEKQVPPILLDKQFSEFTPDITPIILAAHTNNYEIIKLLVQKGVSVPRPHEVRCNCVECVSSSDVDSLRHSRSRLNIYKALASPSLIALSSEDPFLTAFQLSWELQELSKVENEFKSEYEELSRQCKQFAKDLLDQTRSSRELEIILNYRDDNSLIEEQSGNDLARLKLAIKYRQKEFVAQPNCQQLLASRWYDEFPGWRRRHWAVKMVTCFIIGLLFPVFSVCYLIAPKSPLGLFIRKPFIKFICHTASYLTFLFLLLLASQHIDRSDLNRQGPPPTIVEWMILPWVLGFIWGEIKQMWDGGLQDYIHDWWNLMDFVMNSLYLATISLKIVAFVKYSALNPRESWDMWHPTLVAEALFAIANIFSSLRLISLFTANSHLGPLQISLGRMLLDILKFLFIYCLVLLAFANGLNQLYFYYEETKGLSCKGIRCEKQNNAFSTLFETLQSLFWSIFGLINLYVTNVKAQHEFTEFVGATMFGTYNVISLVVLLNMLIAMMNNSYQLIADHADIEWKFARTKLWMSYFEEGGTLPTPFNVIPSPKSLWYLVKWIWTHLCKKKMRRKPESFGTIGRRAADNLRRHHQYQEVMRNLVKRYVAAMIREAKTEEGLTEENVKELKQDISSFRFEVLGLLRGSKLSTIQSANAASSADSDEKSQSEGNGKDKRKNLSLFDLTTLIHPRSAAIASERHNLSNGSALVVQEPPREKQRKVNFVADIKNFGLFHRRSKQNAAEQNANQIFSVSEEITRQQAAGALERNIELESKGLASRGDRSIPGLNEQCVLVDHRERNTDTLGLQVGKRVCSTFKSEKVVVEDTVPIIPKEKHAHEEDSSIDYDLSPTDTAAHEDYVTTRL

[6] = target: Short transient receptor potential channel 4 (Mus musculus) (UniProt Q9QUQ5); assay: blockers of DAMGO-evoked TRPC4 calcium flux – cell-based, second round, Fluo4, HEK293 TRPC4beta/mu-opioid, 1 µM, confirmation (AID 2637;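 active = calcium signal ratio cut to more than 3 SD under the fully stimulated control mean yet still positive, in both repeats and the primary screen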); settings: at 1 µM; active compounds read high
[7] = target: Short transient receptor potential channel 4 (Mus musculus) (UniProt Q9QUQ5); assay: potentiation of DAMGO-evoked TRPC4 calcium signal – cell-based, HEK293 TRPC4/mu-opioid, Fluo-4 calcium, EC20 DAMGO, dose response (AID 434941;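 active = earlier screen potentiator hit that boosts the TRPC4 ion channel at some dose, with a dose response; inactive = no potentiation, no dose response, or not a prior hit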;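 also: calcium entry triggered by an EC20 dose of DAMGO at the co-expressed mu-opioid receptor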)
[8] = target: Short transient receptor potential channel 4 (Mus musculus) (UniProt Q9QUQ5); assay: block of DAMGO-driven TRPC4 calcium entry – cell-based, HEK293 TRPC4/mu-opioid, Fluo-4 calcium, dose response (AID 434942;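 active = primary screen inhibitor hit that blocks the TRPC4 channel at some tested dose, yielding a dose curve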)
[9] = target: Short transient receptor potential channel 6 (Mus musculus) (UniProt Q61143); assay: TRPC6 blockade by TRPC4 inhibitor hits – cell-based, HEK293, membrane potential dye, duplicate, selectivity assay for TRPC4 inhibitor project, confirmation (AID 434948;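 active = active in primary screen and both duplicates, each dropping signal beyond three positive-control SD with fluorescence still positive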); settings: HEK293 TRPC6, membrane potential dye fluorescence, at 10 µM, stimulated with maximal-effect acetylcholine; active compounds read high
Sequence of Short transient receptor potential channel 6 (Mus musculus) (Q61143 whole entry, looked up): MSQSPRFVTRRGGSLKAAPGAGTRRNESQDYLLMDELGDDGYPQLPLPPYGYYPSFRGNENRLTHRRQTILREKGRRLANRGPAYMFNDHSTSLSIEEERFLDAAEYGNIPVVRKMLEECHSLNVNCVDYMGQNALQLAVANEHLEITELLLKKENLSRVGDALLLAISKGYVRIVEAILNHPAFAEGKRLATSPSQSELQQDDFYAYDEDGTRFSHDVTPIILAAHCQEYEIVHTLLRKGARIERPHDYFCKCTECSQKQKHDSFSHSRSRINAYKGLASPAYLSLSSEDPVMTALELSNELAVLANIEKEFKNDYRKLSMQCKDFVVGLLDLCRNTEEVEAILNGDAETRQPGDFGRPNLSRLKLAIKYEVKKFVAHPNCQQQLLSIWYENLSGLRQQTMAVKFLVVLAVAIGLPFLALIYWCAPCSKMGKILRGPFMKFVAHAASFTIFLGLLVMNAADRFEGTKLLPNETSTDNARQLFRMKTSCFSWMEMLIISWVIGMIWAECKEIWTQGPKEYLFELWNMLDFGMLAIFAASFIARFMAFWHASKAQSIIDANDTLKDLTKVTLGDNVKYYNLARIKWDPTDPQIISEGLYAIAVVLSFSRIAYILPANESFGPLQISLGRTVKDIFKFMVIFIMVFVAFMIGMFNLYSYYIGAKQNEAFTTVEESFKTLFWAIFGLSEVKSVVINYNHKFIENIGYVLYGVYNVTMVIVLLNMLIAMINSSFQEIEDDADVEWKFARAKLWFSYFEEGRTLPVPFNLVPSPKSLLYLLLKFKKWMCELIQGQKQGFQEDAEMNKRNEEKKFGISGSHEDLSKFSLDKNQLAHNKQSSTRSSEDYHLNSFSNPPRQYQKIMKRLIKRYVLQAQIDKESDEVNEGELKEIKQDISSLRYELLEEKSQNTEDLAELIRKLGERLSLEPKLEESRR

[10] = target: Short transient receptor potential channel 6 (Mus musculus) (UniProt Q61143); assay: TRPC6 opening by TRPC4 activator hits – cell-based, HEK293, membrane potential dye, duplicate, selectivity assay for TRPC4 activator project, confirmation (AID 434950;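 active = membrane potential signal rise above negative control mean plus 3 SD in both duplicates, also active in the earlier TRPC4 screen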;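 as to activation: 0% = buffer only wells and 100% = acetylcholine maximal-effect wells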); settings: HEK293 TRPC6, membrane potential fluorescence, at 10 µM; activation: active compounds read high; outcome: activation
[11] = target: Short transient receptor potential channel 6 (Mus musculus) (UniProt Q61143); assay: positive modulators of mouse TRPC6 channel – HEK293 cells, membrane potential dye, duplicate, selectivity assay for TRPC4 potentiator project, confirmation (AID 434952;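 active = compound raising the membrane signal above positive-control mean plus 3 SD in both repeats, and a primary screen hit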); settings: HEK293 TRPC6, membrane potential dye fluorescence, at 10 µM, maximal acetylcholine added after compound; active compounds read high
[12] = target: Short transient receptor potential channel 4 (Mus musculus) (UniProt Q9QUQ5); assay: calcium flux activators in TRPC4/5HT1a cells, counter-screen for TRPC4 activator project, cell-based, second counter screen, HEK293 TRPC4/5HT1a, Fluo-4 (AID 434977); settings: Fluo-4 calcium flux, at 10 µM; active compounds read high;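 as to activation: plate controls were assay buffer for no effect and maximal serotonin response for full effect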
[13] = serotonin-gated TRPC4 signal block – cell-based, second counter screen, HEK293 TRPC4/5HT1a, Fluo-4, counter-screen for TRPC4 inhibitor project, confirmation (AID 434978;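 active = primary screen active whose calcium signal fell more than 3 SD beyond the full-serotonin control mean in both duplicate plates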;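 also: serotonin given first at submaximal then at maximal dose after compound preincubation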); settings: Fluo-4 calcium flux, at 10 µM, serotonin added to trigger calcium flux; active compounds read high
[14] = tested on: TRPC4 (mouse), co-expressed with 5HT1a in HEK293; assay: enhancement of serotonin-evoked TRPC4 response – cell-based, second counter screen, HEK293 TRPC4/5HT1a, Fluo-4, counter-screen for TRPC4 potentiator project, confirmation (AID 434979;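 active = signal rise over 3 SD above mean of control wells given weak agonist, in both repeats and first screen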); settings: Fluo-4 calcium flux, at 10 µM, serotonin added at its EC20 dose; active compounds read high
[15] = nonspecific calcium rise without TRPC4 – cell-based, HEK293 mu-opioid receptor line, counter-screen for TRPC4 activator project, confirmation (AID 449723;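 active = hit in primary screen, with calcium signal over 5 SD above buffer well mean in both duplicates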;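 also: counter screen cells carry the mu-opioid receptor alone and lack TRPC4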); settings: HEK293 mu-opioid cells, Fluo-4 calcium fluorescence, at 10 µM; active compounds read high
[16] = nonspecific potentiation of DAMGO calcium response – cell-based, HEK293 mu-opioid receptor line, counter-screen for TRPC4 allosteric potentiator project, confirmation (AID 449724;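 active = calcium signal rise more than 3 SD above the low-dose agonist control mean, in both duplicate plates and the primary screen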); settings: HEK293 mu-opioid receptor cells, Fluo-4 calcium flux, at 10 µM, compound added before EC20 DAMGO stimulus; active compounds read high

Measured: activation

CN1C2C=C(N(CCc3ccccc3)C(=O)c3ccc(Cl)cc3)CC1CC2 (configuration not stated)
inactive: [1] | [2] | [3] | [4] | [5] | [6] | [7] | [8] | [9] | [11] | [12] | [13] | [14] | [15] | [16]
active: [10] 50%

CN(CCc1ccccn1)C1CC(=O)N(c2ccc(Cl)cc2)C1=O (configuration not stated)
inactive: [3] | [4] | [5] | [6] | [7] | [8] | [9] | [10] | [11] | [13] | [14] | [15] | [16]
active: [1] 195% | [2] 70% | [12] 102%

NC1=NC2(CCN(Cc3ccccc3)CC2)n2c(nc3ccccc32)N1
active: [1] 54%
inactive: [2] | [3] | [4] | [5] | [6] | [7] | [8] | [9] | [10] | [11] | [12] | [13] | [14] | [15] | [16]

COc1ccc(C(CNC(=O)Cc2ccc(-c3ccccc3)cc2)N(C)C)cc1 (configuration not stated)
active: [1] 192% | [2] 112% | [10] 56%
inactive: [3] | [4] | [5] | [6] | [7] | [8] | [9] | [11] | [12] | [13] | [14] | [15] | [16]

CCCCN1/C(=C/c2ccc3ccccc3[n+]2CC)Sc2ccccc21
inactive: [2] | [3] | [4] | [5] | [6] | [7] | [8] | [9] | [10] | [11] | [13] | [14] | [16]
active: [1] 412% | [12] 154% | [15] 271%

COc1ccc(C(CNC(=O)c2cccc(Br)c2)N2CCCC2)cc1 (configuration not stated)
active: [10] 61.5%
inactive: [1] | [2] | [3] | [4] | [5] | [6] | [7] | [8] | [9] | [11] | [12] | [13] | [14] | [15] | [16]

CCCc1c(O)nc(SCCN(CC)CC)[nH]c1=O
inactive: [3] | [4] | [5] | [6] | [7] | [8] | [9] | [10] | [11] | [13] | [14] | [15] | [16]
active: [1] 179% | [2] 82% | [12] 51.5%
